Our source for the sensor-assay potency score (higher = more potent) values is the OligoGym collection.
Note: reference of the scale not given here.

One experiment has as its target C17orf89. In words: pooled miR-30 sensor sort-seq; sequence = guide strand. The settings on record: shRNA.
In turn, TTGGCCGCAGCGGCGAAGCAGC had a sensor-assay potency score (higher = more potent) of -1.67. The same measure, in the same setting: as for CAGAAGTCCTTACTCAGGCGGC, the figure is -1.6; as for TCTTCTTGGCCGCAGCGGCGAA, -1.65; as for TTCTTGGCCGCAGCGGCGAAGC, -1.54.

TACGCCGCGGCCTCGGCCCCGC: the sensor-assay potency score (higher = more potent) is -1.68.

As to AGGCCTGCACGCACCTGCCGTA, the sensor-assay potency score (higher = more potent) is -1.48. Same read-out and setting: as for AAGTCCTTACTCAGGCGGCCGC, the figure is -1.52; as for AGGGCCTCGAACTCCCGCGCGC, -1.88. In turn, TCCCGCGCGCAGAAGTCCTTAC had a sensor-assay potency score (higher = more potent) of -1.42. In turn, TCGAACTCCCGCGCGCAGAAGT yielded a sensor-assay potency score (higher = more potent) of -1.83. TTACTCAGGCGGCCGCCCGGGG registered a sensor-assay potency score (higher = more potent) of -1.34. In turn, TCGCACGCGGCCCCACACCGCT came in with a sensor-assay potency score (higher = more potent) of -1.58.

A further experiment concerns the target C18orf34. The experiment is described as above. The conditions noted are these: shRNA.
TTGTCGAGACTTCTGATTCTTT came in with a sensor-assay potency score (higher = more potent) of -0.716. Same read-out and setting: as for TAATTCTATAACATCACTCAAA, the figure is -0.981; as for TTGAAGTTCCTGATTCTGCTTA, 0.774; as for TATTCTTTCTTGATCTCTGTTG, -0.0146.

Sequence TTTCATCTCTCTTTTCTCCTGG yielded a sensor-assay potency score (higher = more potent) of 0.616. In the case of TTGTCTTACTTTTAGTTGCTTC, the sensor-assay potency score (higher = more potent) was -0.608. Sequence TTTTTTATTGTCTTCCGTCAGT yielded a sensor-assay potency score (higher = more potent) of -0.408. In the case of TTCTTCATTAACTTTTCTGTGT, the sensor-assay potency score (higher = more potent) was 0.0915. Consider TTCATCTTCTAGTTGAAGCAGA, for which the sensor-assay potency score (higher = more potent) was -0.375. Same read-out and setting: as for TACACTGTTATCTGAACTGTGT, the figure is 0.065; as for TAGTTTTTTCTGAAGCACCATT, -0.995; as for TTTTGTTGACACAAGGTGCTGG, 0.854.

For the next experiment, the target named is C18orf56. The experiment is described as above. The conditions noted are these: shRNA.
Sequence TCGGTATTCGGCATGCAGGCGC came in with a sensor-assay potency score (higher = more potent) of -0.876. Same read-out and setting: as for ACACACAGCAGCGACAGCCGGG, the figure is -1. On to TTAGTCCTAACCTCAATCCTGC, for which the sensor-assay potency score (higher = more potent) is -0.842.

Turning to TAGAATTATCTCTTCATCTGGG, the sensor-assay potency score (higher = more potent) amounted to 0.794.

With TATCTCTTCATCTGGGACCTGG, the sensor-assay potency score (higher = more potent) was -0.00491. Same read-out and setting: as for TAGTCCTAACCTCAATCCTGCC, the figure is -1.52; as for TTTAGTCCTAACCTCAATCCTG, -0.687. Same read-out and setting: as for TCTAATGCATCCTATATCCAGT, the figure is -0.446. In turn, TTAGGGACGTGACTGGCGCGGG registered a sensor-assay potency score (higher = more potent) of -1.11. On the same count and under the same terms, in the case of TATTTTGATCATTGCTGCCTTT it was -0.437; in that of ATGCAGGCGCGCTACAGCCTGA, -1.57. The sequence TTAGTATTTTGATCATTGCTGC registered a sensor-assay potency score (higher = more potent) of -0.0513.

The target of the next experiment is C19orf26. The experiment is described as above. The settings on record: shRNA.
The sequence TCATTGAAGGAGACCCGGCGGC gave a sensor-assay potency score (higher = more potent) of -0.71.

TTCGGTCTCCGCATCCTGGCAC: the sensor-assay potency score (higher = more potent) was -0.126. Still for that read-out and setting: as for TCCGTCAGTGTGTACCGGCGAC, the figure is -0.95.
